This is an account of results in PubChem BioAssay (Tox21).

A number with no mark means an inactive call. Records with an inconclusive call do not appear. The source made the active and inactive calls. The call rests on the fitted dose curve; in most records, active means well fitted curve in the direction sought with a large enough effect in the repeat runs; inconclusive means weak or mixed curves; inactive means no such curve, though single readings can be large; an effect the other way counts as inactive or inconclusive.

Experiment [1] in a line: A CellTox Green Cytotoxicity Assay to monitor cytotoxicity in HEK293 cells - 32 hour (AID 1224881). Further: nearly all actives have a fitted effect of over 40% in size. Summed up: (§1)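 HEK293 cells, 600/well, were preincubated 5 hours and then exposed to compounds at 37 C for up to 40 hours. A cell-impermeant cyanine dye staining dead-cell DNA was read by fluorescence at 0, 8, 16, 24, 32 and 40 h time points.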
Experiment [2] in a line: A CellTox Green Cytotoxicity Assay to monitor cytotoxicity in HepG2 cells - 0 hour (AID 1224882). Further: nearly all actives have a fitted effect of over 35% in size. Summed up: (§2)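 HepG2 cells, 600/well, preincubated 5 h with CellTox Green dye, then exposed to Tox21 compounds in DMSO at 37 C for up to 40 h. Dead-cell DNA fluorescence read at the indicated time point.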
A short description of experiment [3]: A CellTox Green Cytotoxicity Assay to monitor cytotoxicity in HepG2 cells - 32 hour (AID 1224883). Further: nearly all actives have a fitted effect of over 50% in size. Further: potency means the concentration at half of the fitted maximal effect. An outline of the steps:
as §2

A short description of experiment [4]: A CellTox Green Cytotoxicity Assay to monitor cytotoxicity in HEK293 cells - 8 hour (AID 1224884). Further: nearly all actives have a fitted effect of over 35% in size. Summed up:
as §1

The nature of experiment [5]: qHTS RealTime-Glo MT Cell Viability Assay in HepG2 cells - 16 hour (AID 1224885). Further: nearly all actives have a fitted effect of over 50% in size. Summed up: (§3)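 Cell number in HepG2 cultures estimated from NanoLuc luminescence generated by metabolic reduction of a prosubstrate by living cells. The homogeneous, nonlytic format allowed repeated reads at 0, 8, 16, 24, 32 and 40 h of compound exposure.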
Background: In qHTS, concentration-response curves come from the screen itself.

Experiment [6] in a line: qHTS RealTime-Glo MT Cell Viability Assay in HEK293 cells - 24 hour (AID 1224886). Further: nearly all actives have a fitted effect of over 50% in size. Further: potency means the concentration at half of the fitted maximal effect. On activity change, negative = cytotoxicity: top concentration of the series differs between compounds. An outline of the steps: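 Homogeneous bioluminescent viability format in HEK293 cells (600 cells/well). Following 5 h at 37 C/5% CO2, 23 nL compound was pintooled; the signal was measured repeatedly during 40 h incubation.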
The nature of experiment [7]: qHTS RealTime-Glo MT Cell Viability Assay in HEK293 cells - 8 hour (AID 1224887). Further: nearly all actives have a fitted effect of over 50% in size. Further: potency means the concentration at half of the fitted maximal effect. On activity change, negative = cytotoxicity: top concentration of the series differs between compounds. Summed up:
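600 cells/well were plated with the nonlytic NanoLuc/prosubstrate reagent, pre-incubated 5 h, then given 23 nL of compound in DMSO. Incubation at 37 C for 40 h, with luminescence from viable-cell-reduced substrate read repeatedly from 0 h.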

Experiment [8] is described as follows: A CellTox Green Cytotoxicity Assay to monitor cytotoxicity in HEK293 cells - 16 hour (AID 1224888). Further: nearly all actives have a fitted effect of over 35% in size. Summed up: as §1
Experiment [9] is described as follows: qHTS RealTime-Glo MT Cell Viability Assay in HepG2 cells - 0 hour (AID 1224889). Further: nearly all actives have a fitted effect of over 50% in size. Further: potency means the concentration at half of the fitted maximal effect. Summed up: as §3
The nature of experiment [10]: A CellTox Green Cytotoxicity Assay to monitor cytotoxicity in HepG2 cells - 8 hour (AID 1224890). Further: nearly all actives have a fitted effect of over 45% in size. An outline of the steps: as §2
On the % scale 0 is the no-effect control and ±100 the full control effect.

Consider `Nc1ccc(Cl)cc1[N+](=O)[O-]`, for which the Potency result in experiment [1], in experiment [2], in experiment [3], in [4], in experiment [5] and in experiment [6] was “inactive” each time. The Potency result in experiment [7], in experiment [8], in experiment [9] and in experiment [10] was “inactive” in each case.
For the compound `O=C(NCCCN1CCOCC1)c1ccc(Cl)cc1`, the Potency entry in experiment [1], in experiment [2], in experiment [3], in [4], in [5] and in experiment [6] was “inactive” each time. In addition, the Potency entry in experiment [7], in [8], in [9] and in experiment [10] was “inactive” throughout.
As to `CCC(C(=O)OCCOCCN(CC)CC)c1ccccc1` (configuration not stated), the Potency result in experiment [1], in [2], in experiment [3], in [4], in experiment [5] and in [6] was “inactive” in each case. The Potency result in experiment [7], in experiment [8], in experiment [9] and in experiment [10] was “inactive” throughout.
For `O=C(/C=C/c1ccccc1)OCCCc1ccccc1`, the Potency entry in [1], in experiment [2], in experiment [3], in experiment [4], in experiment [5] and in [6] was “inactive” in each case. The Potency entry in [7], in [8], in [9] and in experiment [10] was “inactive” throughout.
On to `C[C@]12CCC(=O)C=C1C=C[C@@H]1[C@@H]2CC[C@@]2(C)[C@H]1CC[C@@]21CCC(=O)O1`, for which the Potency result in experiment [1], in experiment [2], in experiment [3], in [4], in [5] and in [6] was “inactive” each time. The Potency entry in experiment [7] and in experiment [8] was “inactive” in each case. Further, the Potency in [9] is 7.56 µM (active).
With `O=Cc1c(Cl)cccc1Cl`, the Potency result in experiment [1], in experiment [2], in experiment [3], in experiment [4], in experiment [5] and in [6] was “inactive” each time. The Potency entry in experiment [7], in [8], in experiment [9] and in [10] was “inactive” throughout.
Turning to `CC1(C)C(=O)N(Br)C(=O)N1Cl`, the Potency result in experiment [1], in experiment [2], in experiment [3], in [4], in experiment [5] and in [6] was “inactive” in each case. Also, the Potency entry in experiment [7], in [8], in experiment [9] and in [10] was “inactive” throughout.
`[O]=[Bi]`: the cytotoxicity increase in [1] was -0.855% [at 6.97 µM]; in [3], -9.49% [at 6.97 µM]; in [4], -5.25% [at 6.97 µM]; in experiment [10], 2.13% [at 6.97 µM]. In addition, the cytotoxicity in experiment [2] is 1.27% [at 6.97 µM]. For the same compound, in experiment [5], the activity change, negative = cytotoxic was 1.05% [at 6.97 µM]. The figures for the activity change, negative = cytotoxicity in [6], in experiment [7] and in experiment [9] were 5.04% [at 6.97 µM], 1.28% [at 6.97 µM] and 1.28% [at 6.97 µM], respectively. Also, the activity change in [8] was -2.4% [at 6.97 µM, active compounds read high].
Turning to `CCCC(=O)O[C@]1(C(=O)COC(=O)CC)CC[C@H]2[C@@H]3CCC4=CC(=O)CC[C@]4(C)[C@H]3[C@@H](O)C[C@@]21C`, the cytotoxicity increase was -18.3% [at 15.8 µM] in [1], -8.25% [at 15.8 µM] in experiment [3], -4.08% [at 15.8 µM] in experiment [4] and -2.4% [at 15.8 µM] in experiment [10]. The cytotoxicity in [2] is -8.79% [at 15.8 µM]. Moreover, the activity change, negative = cytotoxic in experiment [5] was 1.6% [at 15.8 µM]. For the same compound, the results for the activity change, negative = cytotoxicity in [6], in experiment [7] and in experiment [9] were 2.56% [at 15.8 µM], 0.511% [at 15.8 µM] and -13.7% [at 15.8 µM], respectively. The activity change in experiment [8] is -13.4% [at 15.8 µM, active compounds read high].
Regarding `CCCOc1ccc(S(=O)(=O)N2CCN(CC)CC2)cc1-c1nc2c(CC)n(Cc3ccccn3)nc2c(=O)[nH]1`, the Potency result in [1], in experiment [2], in experiment [3], in [4], in [5] and in experiment [6] was “inactive” in each case. Besides, the Potency result in experiment [7], in [8], in [9] and in [10] was “inactive” in each case.
Turning to `Cn1c(=O)c2c(ncn2CC(=O)O)n(C)c1=O`, the Potency entry in [1], in experiment [2], in experiment [3], in experiment [4], in experiment [5] and in experiment [6] was “inactive” each time. Besides, the Potency result in [7], in experiment [8] and in [9] was “inactive” in each case.
Take `O=C(O)c1ccccc1NCCc1ccccc1`: the Potency entry in experiment [1], in [2], in experiment [3], in experiment [4], in [5] and in experiment [6] was “inactive” each time. In addition, the Potency result in experiment [7], in experiment [8] and in [9] was “inactive” each time.
Regarding `Nc1c(I)cc(I)c(C(=O)N(CCC(=O)O)c2ccccc2)c1I`, the Potency result in experiment [1], in experiment [2], in [3], in [4], in experiment [5] and in [6] was “inactive” throughout. The Potency result in experiment [7], in experiment [8], in [9] and in [10] was “inactive” each time.
In the case of `CCn1cc(C(=O)O)c(=O)c2cc(F)c(N3CCNCC3)nc21`, the Potency result in experiment [1], in experiment [2], in [3], in experiment [4], in experiment [5] and in experiment [6] was “inactive” throughout. Besides, the Potency result in experiment [7], in [8], in experiment [9] and in experiment [10] was “inactive” throughout.
With `Cc1ccccc1N1C(=O)c2cc(S(N)(=O)=O)c(Cl)cc2NC1C` (configuration not stated), the Potency entry in experiment [1], in [2], in [3], in [4], in experiment [5] and in experiment [6] was “inactive” throughout. In addition, the Potency result in experiment [7] and in experiment [8] was “inactive” each time.
With `CCNC(=O)N1CCN(CCCC(c2ccc(F)cc2)c2ccc(F)cc2)CC1`, the Potency result in experiment [1], in experiment [2], in [4], in [5], in experiment [8] and in experiment [9] was “inactive” throughout. Besides, the Potency entry in experiment [10] was “inactive”. For the same compound, the Potency in [3] is 21.3 µM (active); in experiment [6], 16.9 µM (active); in experiment [7], 16.9 µM (active).
As to `CC1=NN(c2ccc(C(=O)O)cc2)C(=O)C1`, the Potency entry in experiment [1], in experiment [2], in experiment [3], in experiment [4], in experiment [5] and in experiment [6] was “inactive” throughout. Besides, the Potency result in experiment [7], in experiment [8] and in experiment [9] was “inactive” each time.
Take `CCC(C)=O`: the Potency entry in experiment [1], in experiment [2], in [3], in [4], in experiment [5] and in experiment [6] was “inactive” throughout. Besides, the Potency entry in experiment [7], in experiment [8], in [9] and in experiment [10] was “inactive” each time.
For the compound `CC(C)CCCCCOC(=O)CCCCC(=O)OCCCCCC(C)C`, the Potency result in experiment [1], in experiment [2], in [3], in experiment [4], in experiment [5] and in [6] was “inactive” throughout. Also, the Potency result in experiment [7], in experiment [8], in [9] and in [10] was “inactive” in each case.
As to `Nc1nc(Cl)nc2c1ncn2[C@@H]1O[C@H](CO)[C@@H](O)[C@@H]1F`, the Potency entry in [1], in experiment [2], in [3], in experiment [4], in experiment [5] and in experiment [7] was “inactive” throughout. For the same compound, the Potency result in [8], in experiment [9] and in experiment [10] was “inactive” in each case. Further, in experiment [6], the Potency was 4.77 µM (active).
With `COc1ccc(CCC(=O)c2c(O)cc(O[C@@H]3O[C@H](CO)[C@@H](O)[C@H](O)[C@H]3O[C@@H]3O[C@@H](C)[C@H](O)[C@@H](O)[C@H]3O)cc2O)cc1O`, the Potency result in experiment [1], in [2], in [3], in experiment [4], in experiment [5] and in experiment [6] was “inactive” throughout. For the same compound, the Potency result in [7], in [8] and in experiment [9] was “inactive” each time.
With `CN(C(=O)C(Cl)Cl)c1ccc(OC(=O)c2ccco2)cc1`, the Potency result in experiment [1], in [2], in [3], in experiment [4], in experiment [5] and in [6] was “inactive” in each case. Besides, the Potency entry in experiment [7], in [8] and in [9] was “inactive” each time.
